The text below walks through data of PubChem BioAssay AID686979 (National Center for Advancing Translational Sciences (NCATS), 2013).

Among all 420,000 compounds or so, about 50,000 (12%) were called active. Entries that show only a call come without a potency. Roughly 26% stayed inconclusive and do not appear here. Calls follow the shape of the dose curve; as a rule, active = well fitted inhibition curve with a large enough effect; inconclusive = small, poorly fitted or top-dose-only effect; inactive = flat fitted curve, though single readings scatter. Many of the other results were omitted from the sample, so actives are more common in it than they were.
Potency is read from the fitted curve at half-maximal effect.

The nature of this assay: qHTS for Inhibitors of human tyrosyl-DNA phosphodiesterase 1 (TDP1): qHTS in cells in presence of CPT. Also: nearly all actives have a fitted effect of over 55% in size. Conditions: chicken DT40 Tdp1-/-;hTDP1 cells + 20 nM CPT, ATP luminescence, 48 h; series mostly up to 46.2 µM. Put shortly: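 Cell growth measured by CellTiter-Glo luminescence after a minimum 48 h, 37 C compound exposure with 20 nM CPT in Tdp1-knockout DT40 cells stably expressing hTDP1, seeded 400/well; qHTS titration format.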
`COc1ccc(NC(=O)N2Cc3ccccc3-n3nncc3C2)cc1`: the Potency entry was “inactive”.

Turning to `CN1[C@@H]2CC[C@H]1CC(OC(=O)c1cc(Cl)cc(Cl)c1)C2` (stereo not given in full), the Potency was 18.8 µM (active).

Regarding `CCOC(=O)c1c(N)n(CCN2CCOCC2)c2nc3ccccc3nc12`, the Potency entry is “inactive”. Consider `Cc1cc(C)cc(C(=O)N(CCc2ccccc2)C2=CC3CCC(C2)N3C)c1` (stereo not given), for which the Potency was 20.6 µM (active). Under `Cn1c(O)c(C=NCCCC(=O)O)c(=O)n(C)c1=O` stands “inactive”; under `CN(C)c1nc(N(C)C)nc(N(C#N)CCCl)n1`, “inactive”; under `CCOC(=O)C1(Cc2ccc(Cl)cc2)CCN(C(C)CCn2cccn2)CC1` (stereo not given), “inactive”.

Regarding `COC(=O)COc1cc(C)cc2oc(=O)c3c(c12)CCCC3`, the Potency entry is “inactive”. `CN1C2C=C(N(C(=O)c3ccc(Cl)cc3)c3ccccc3)CC1CC2` (stereo not given): the Potency entry is “inactive”.

In the case of `CC(=O)c1ccc(OC(NC(=O)Cc2ccccc2)C(Cl)(Cl)Cl)cc1` (stereo not given), the Potency result is “inactive”.

As to `CC(C)C(N)C(=O)OCCOCn1cnc2c(=O)[nH]c(N)nc21` (stereo not given), the Potency is 2.06 µM (active).

For `COc1ccccc1NC(=O)N1C[C@@H]2C[C@@H](C1)c1cccc(=O)n1C2`, the Potency result is “inactive”. Take `O=C(O)c1cc[c]([Sb](=[O])([OH])[OH])cc1[N+](=O)[O-]`: the Potency entry is “inactive”. `NCC(O)c1ccc(O)cc1` (stereo not given): the Potency entry is “inactive”. Consider `O=c1[nH]c(=S)[nH]c(O)c1/C=C1\C=Nc2ccccc21`, for which the Potency is 7.31 µM (active). The entry for `CCC/C(=N\O)c1c[nH]c2ccccc12` is “inactive”; for `O=c1[nH]c(=S)n(C2CC2)c(O)c1/C=N/N1CCOCC1` it is “inactive”; for `CC[N+](C)(CC)CCC[n+]1c(-c2ccccc2)c2cc(N)ccc2c2ccc(N)cc21` it is 2.58 µM (active). The entry for `COc1cccc(C(=O)N2C[C@H]3C[C@@H](C2)c2cccc(=O)n2C3)c1` is “inactive”.

As for `COc1ccccc1C1=NCc2nnc(CSC)n2-c2ccc(Cl)cc21`, the Potency result was “inactive”. Under `O=C(c1cc(S(=O)(=O)N2CCOCC2)ccc1F)N1CCC2(CC1)OCCO2` stands “inactive”. Turning to `CN(C)S(=O)(=O)c1cc(C(=O)N2CCC(C(=O)O)(c3ccccc3)CC2)ccc1Cl`, the Potency entry is “inactive”. Under `CC(CCC(=O)O)C1CCC2C3C(O)C[C@@H]4CC(O)CC[C@@]4(C)C3CC[C@@]12C` (stereo not given in full) stands “inactive”; under `C[C@@H]1CC[C@@]2(OC1)O[C@H]1C[C@H]3[C@@H]4CC=C5C[C@@H](O)[C@H](O)C[C@]5(C)C4CC[C@]3(C)[C@H]1[C@@H]2C` (stereo not given in full), 20.6 µM (active); under `C[C@]12CCC3C(CC[C@H]4[C@H](O)[C@H](O)CC[C@]34C)C1CC[C@@H]2O` (stereo not given in full), “inactive”. The entry for `CC12CCC3C(CCC4CC(=O)CCC43C)C1CC(=NO)C2=O` (stereo not given) is “inactive”; for `Cc1ccc(Cn2nnnc2CN2CCC(n3nnc4ccccc43)CC2)cc1` it is “inactive”. The figure for `O=C(CCN1CCCCC1)NCC(=O)Nc1ccc(Br)cc1C(=O)c1ccccc1` is 18.4 µM (active); for `O=c1c2ccccc2nc(/C=C/c2ccco2)n1-c1ccccc1O` it is 14.6 µM (active); for `Nc1ccc(C(=O)N/N=C2/CN3CCC2CC3)cc1` it is “inactive”.
